Bioassay records as filed in PubChem BioAssay.
APOBEC3A inh – APOBEC3A ssDNA deaminase inhibitors, primary screen, selectivity assay for APOBEC3G inhibitor project, biochemical, FAM/TAMRA oligo cleavage fluorescence | DNA dC->dU-editing enzyme APOBEC-3A (Homo sapiens), P31941 | recombinant A3A, FAM/TAMRA ssDNA deamination fluorescence | inhibition, % at 20 µM | 0.41% of 330,000 active | AID 493011, 2011;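 active = at least 40% inhibition at 20 µM here, with at most 30% in a related deaminase screen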;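 note: plate controls were A3A with DMSO for no effect and wells lacking A3A enzyme for full effect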
CendR NRP1 mod – modulators of CendR peptide binding to NRP-1, primary screen, biochemical, fluorescence polarization, uHTS. 0.85% of 360,000 active. Neuropilin-1 (Homo sapiens), O14786. inhibition, % at 25 µM. FAM-RPARPAR peptide binding to NRP-1;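 active = inhibition or corrected inhibition above about 18%, plus a signal ratio from 0.5 to 1.5, limit read from the data, passing the limit was not always enough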
A3G deaminase – APOBEC3G DNA deaminase inhibitors, primary screen, biochemical, fluorescence, single-stranded DNA substrate, uHTS; inhibition, % at 20 µM; recombinant A3G, ssDNA deamination FAM/TAMRA fluorescence; 0.28% of 330,000 active;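 active = inhibition of at least 40% at 20 µM, with no more than 30% in the related APOBEC3A deaminase screen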;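 note: plate controls were DMSO wells with A3G for no effect and wells lacking A3G enzyme for full effect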
Target sequence (Q9HC16 whole entry, looked up): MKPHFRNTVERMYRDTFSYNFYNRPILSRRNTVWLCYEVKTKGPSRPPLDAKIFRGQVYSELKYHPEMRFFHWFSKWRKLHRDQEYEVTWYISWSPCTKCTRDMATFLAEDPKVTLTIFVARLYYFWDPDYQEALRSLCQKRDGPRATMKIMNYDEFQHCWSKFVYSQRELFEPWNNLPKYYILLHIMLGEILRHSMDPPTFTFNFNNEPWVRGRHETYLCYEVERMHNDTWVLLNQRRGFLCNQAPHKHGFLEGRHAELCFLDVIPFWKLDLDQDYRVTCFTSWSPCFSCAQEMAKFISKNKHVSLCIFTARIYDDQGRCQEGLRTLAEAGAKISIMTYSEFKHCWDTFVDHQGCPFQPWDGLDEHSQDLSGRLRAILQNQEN
PfM18AAP inh – PfM18AAP inhibitors, malaria aminopeptidase, primary screen, biochemical, QFRET, recombinant enzyme. inhibition, % at 7.35 µM. 1.2% of 290,000 active. H-Glu-NHMec fluorogenic cleavage. M18 aspartyl aminopeptidase (Plasmodium falciparum 3D7);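 active = inhibition above the campaign mean inhibition over all tested compounds plus 3 SD, cut at about 28% in these data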;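 note: 0% = plate median of test compound wells and 100% = 2 mM ZnCl2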
CR mimetic SO – reduction of superoxide in aged yeast, primary screen, HTS. S. cerevisiae aged cells, superoxide DHE fluorescence; hits give low values. superoxide response (% of plate mean), % at 10 µM. 0.18% of 330,000 active;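 active = superoxide response under a set limit, about three screen SD below normal, cut at about 65% in these data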;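 note: yeast aged for seven days with compound at 30 °C before DHE staining; 100% = average MFI of all compound-treated wells on the plate with controls excluded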
ALR inh – inhibitors of human ALR sulfhydryl oxidase, primary screen, biochemical, H2O2 detection, HRP-luminol luminescence, single point; FAD-linked sulfhydryl oxidase ALR (Homo sapiens), P55789; inhibition, % (concentration not given with the values); purified ALR, DTT oxidation; 3.8% of 290,000 active;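 active = mean replicate inhibition above about 79%, with every replicate also reaching it, limit read from the data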
Target sequence (P55789 whole entry, looked up): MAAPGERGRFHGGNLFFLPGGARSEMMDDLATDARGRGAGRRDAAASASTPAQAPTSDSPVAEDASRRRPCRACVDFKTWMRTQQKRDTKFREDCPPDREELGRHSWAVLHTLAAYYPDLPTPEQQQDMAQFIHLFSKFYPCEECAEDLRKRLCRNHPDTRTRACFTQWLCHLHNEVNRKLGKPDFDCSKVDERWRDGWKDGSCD
* hit, by the source's call; ? = inconclusive; . = no result given. Most compounds without a hit are left out; they make up all but 5.2% or so of the library.

SMILES	APOBEC3A inh	CendR NRP1 mod	A3G deaminase	PfM18AAP inh	CR mimetic SO	ALR inh
CC(CCC(C)C(C)(C)C)[C@@H]1CC[C@H]2C3C[C@H](OS(O)(=S)=S)[C@H]4C[C@H](OS(O)(=S)=S)[C@@H](OS(O)(=S)=S)C[C@]4(C)[C@H]3CC[C@]12C (stereo partly drawn) (tested in a mixture with another compound)	5	36*	-1	.	114	98*
O=c1cc(-c2cccc([N+](=O)[O-])c2)[nH][nH]1	-1	-3	-4	12	93	82*
CCC(=O)/C=C1\Sc2ccc(OC)cc2N1CC	0	5	-2	9	90	?
CCCCCCCCN1C(=O)[C@H](CC(=O)NCCCN2CCCC2=O)C[C@@]2(C(=O)OC)CCCCC=C12	.	29*	.	.	.	.
CCN1CCN(CCCNC(=O)c2ccccc2NC(=O)C2=C(C)OCCS2)CC1	-3	4	-2	1	117	-21
CCOc1ccc(-c2nnc(N3CCCCC3)c3ccccc23)cc1	2	0	-4	-27	103	-1
CCCn1c(C)cc(C(=O)CSc2nc3ccccc3c(=O)n2Cc2ccco2)c1C	-1	7	-2	-13	112	99*
CC(=O)Nc1ccc(NC(=O)CSc2cn(CC(=O)N3CCOCC3)c3ccccc23)cc1	-2	12	-1	3	89	99*
Cc1nnc(NC(=O)CSc2cn(CCNC(=O)c3ccccc3)c3ccccc23)s1	-2	-1	-13	5	99	72
Cc1cccc(NC(=S)NN2CCOCC2)c1C	14	1	-10	7	106	3
CCN1CCN(CCCNC(=O)c2ccc3c(c2)N(Cc2ccc(C)cc2)CCS3)CC1	1	3	-2	2	111	99*
CCOc1cc(/C=N/NC(=O)c2ccccc2OCc2ccc(F)cc2)ccc1O	2	7	-2	.	105	50
O=C(c1cc(COc2c(F)cccc2F)on1)N1CCN(C2CCCCC2)CC1	-4	-9	-6	4	103	-6
COc1ccc(N2CCN(C(CNC(=O)C(=O)NCCCn3ccnc3)c3cccnc3)CC2)cc1 (stereo not drawn)	-4	6	-11	3	73	90*
CCOc1ccc(CCNC(=O)c2ccc(CS(=O)Cc3ccc(Cl)cc3)o2)cc1 (stereo not drawn)	-3	8	1	-4	76	0
COc1cc(C(=O)OCCc2c(C)nc3nc[nH]n3c2=O)cc(OC)c1OC	-1	22	-5	-2	109	-1
CC(=O)Nc1n[nH]c(=S)s1	.	8	.	.	.	.
COc1ccc(Nc2cc(C(=O)NCCCN3CCN(C)CC3)c3ccccc3n2)c(OC)c1	0	2	1	5	110	81*
Nc1nc(C(F)(F)F)cc(=O)[nH]1	3	6	-6	-2	89	5
O=c1[nH]c2ccc(Cl)cc2c(-c2ccccc2)c1[N+](=O)[O-]	-4	4	-5	9	103	-6
COc1ccccc1C(=O)Nc1ccc2c3c(cccc13)CC2	-3	-14	-6	3	105	-2
COc1ccc2c(c1)c1ncn(CCc3ccccc3)c(=O)c1n2C	0	-4	-3	-8	100	91*
Cc1noc(C)c1C(=O)Nc1ccc(F)cc1	-1	41*	-5	2	94	-4
S=c1[nH]ncn1/N=C/c1cccc(Oc2ccccc2)c1	-6	-7	3	23	94	99*
CCNc1nc(OC)nc(N(OC)S(=O)(=O)c2ccc(C)cc2)n1	3	2	-3	-7	82	82*
SMILES	APOBEC3A inh	CendR NRP1 mod	A3G deaminase	PfM18AAP inh	CR mimetic SO	ALR inh
O=C(NC1c2ccccc2-c2ccccc21)N1CCCCC1	.	-4	.	9	.	.
O=C(/C=C/c1ccco1)NC(=S)Nc1ccccc1N1CCCC1	-3	-5	-8	11	106	4
CN(C)CCCCOc1ccccc1-c1ccccc1	-3	-4	-5	29*	108	9
CC(C)N(CCC(=O)c1ccc2ccccc2c1)Cc1ccccc1	2	6	13	.	86	97*
CN1CCN(c2c(/C=N/O)c3ccccc3n2C)CC1	-4	-8	-10	-7	127	93*
O=C(Nc1ccccc1O)c1ccc(C(=O)c2ccccc2)o1	-4	-2	-12	6	95	.
O=C(NC(=S)N(Cc1ccccc1)c1ccccn1)C1CCCCC1	-4	8	-2	1	116	99*
Cc1cccc(-n2c(N)cc(=O)nc2SCC(=O)Nc2nnc(CC(C)C)s2)c1	-5	.	-4	3	.	.
C=CCc1cc(/C=C/c2nc(O)c([N+](=O)[O-])c(=O)[nH]2)cc(OC)c1O	9	-19	-1	28	101	82*
CC(C)(C)NC(=O)COC(=O)c1ccc(NC(=O)CC#N)cc1	0	-6	-4	5	97	99*
CCCNC(=O)c1ccc2c(=O)c(O)c(-c3ccc(F)cc3)[nH]c2c1	-2	0	-5	.	91	-42
CCOC(=O)c1cc(C)sc1NC(=O)CN1CCN(C(=O)C2CCCO2)CC1 (stereo not drawn)	0	-3	-5	2	115	96*
Cc1[nH]n(-c2ccccc2)c(=O)c1/C=N/N(C)c1ccccc1	-5	1	-5	-14	95	82*
CC(C)(C)C(=O)Nc1cc(C(F)(F)F)ccc1N1CCOCC1	1	-6	-5	5	101	-2
CC1(C)O[C@@H]2[C@H](O1)[C@@H](CO)O[C@H]2n1cnc2c(=O)[nH]cnc21	-2	26*	-11	.	107	-15
COC(=O)c1c(C)cc(O)c(C=O)c1O	-3	-19	-4	.	93	0
Cc1ccc(NC(=O)[C@H](CC(C)C)NC(=O)[C@@H]2Cc3ccccc3CN2)cc1	-5	21*	-5	-6	89	-1
NS(=O)(=O)c1ccc(CCNC(=O)CCc2nc3ccccc3s2)cc1	-3	-3	-8	4	110	4
O=c1c(-c2ccc(O)cc2)coc2c(C3O[C@H](CO)[C@@H](O)[C@H](O)[C@H]3O)c(O)ccc12 (stereo partly drawn)	16	5	-8	13	95	99*
COCCC1CCCCN1Cc1cn(-c2ccccc2)nc1-c1ccc2c(c1)OCO2 (stereo not drawn)	3	1	-6	-12	98	-7
O=C(NCCN1CCOCC1)c1ccccc1N1C(=O)[C@@H]2Cc3c([nH]c4ccccc34)C(c3ccccc3)N2C1=O (stereo partly drawn)	-6	-4	-3	-3	80	99*
CCOc1c2ccc(C(=O)NCCc3cccs3)cc2nn1CC	-5	25*	-13	7	100	0
